Data reported in PMC7862700, “An all-to-all approach to the identification of sequence-specific readers for epigenetic DNA modifications on cytosine”.

Tests used:
Experiment in all cases: DAPPL (digital affinity profiling via proximity ligation, sequencing); 10 mM Tris-HCl pH 7.5, 50 mM NaCl, 1 mM DTT, 4% glycerol, room temperature, 30 min; GST-TFs on glutathione beads, 16-mer random dsDNA library, 0.1% formaldehyde crosslink after washing; high values mean tight binding
Conditions in all cases: protein: recombinant; tags: N-terminal GST; dsDNA, one strand shown
FLI1 = target: T1, FLI1 (Homo sapiens, UniProt Q01543 1-452)
T1 sequence: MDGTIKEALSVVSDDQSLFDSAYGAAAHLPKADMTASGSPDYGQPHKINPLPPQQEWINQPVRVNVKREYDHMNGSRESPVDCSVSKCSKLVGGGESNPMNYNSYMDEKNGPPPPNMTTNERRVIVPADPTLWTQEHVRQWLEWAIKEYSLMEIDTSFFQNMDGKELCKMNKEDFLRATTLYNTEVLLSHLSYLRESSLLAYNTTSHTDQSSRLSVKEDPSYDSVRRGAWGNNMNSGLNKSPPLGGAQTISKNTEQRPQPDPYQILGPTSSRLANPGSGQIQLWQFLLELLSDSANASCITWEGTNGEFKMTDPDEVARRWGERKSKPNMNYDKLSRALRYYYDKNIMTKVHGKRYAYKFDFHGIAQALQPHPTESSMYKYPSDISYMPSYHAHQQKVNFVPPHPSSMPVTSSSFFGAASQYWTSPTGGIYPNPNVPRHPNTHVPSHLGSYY
Outline: (§1)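 Human transcription factors were made in yeast as GST fusions, captured on glutathione beads and barcoded with DNA. With a tag-only sample included, the pool was incubated with 200 nmole of a random double-stranded 16-mer DNA library in Tris/NaCl/DTT/glycerol buffer at room temperature for 30 min, then crosslinked with 0.1% formaldehyde after washing, ligated by proximity, amplified and sequenced. For binding signal, each hexamer's read frequency for a factor is divided by its frequency for the tag-only sample.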

ELK1 = target: T2, ELK1 (Homo sapiens, UniProt P19419 1-428)
T2 sequence: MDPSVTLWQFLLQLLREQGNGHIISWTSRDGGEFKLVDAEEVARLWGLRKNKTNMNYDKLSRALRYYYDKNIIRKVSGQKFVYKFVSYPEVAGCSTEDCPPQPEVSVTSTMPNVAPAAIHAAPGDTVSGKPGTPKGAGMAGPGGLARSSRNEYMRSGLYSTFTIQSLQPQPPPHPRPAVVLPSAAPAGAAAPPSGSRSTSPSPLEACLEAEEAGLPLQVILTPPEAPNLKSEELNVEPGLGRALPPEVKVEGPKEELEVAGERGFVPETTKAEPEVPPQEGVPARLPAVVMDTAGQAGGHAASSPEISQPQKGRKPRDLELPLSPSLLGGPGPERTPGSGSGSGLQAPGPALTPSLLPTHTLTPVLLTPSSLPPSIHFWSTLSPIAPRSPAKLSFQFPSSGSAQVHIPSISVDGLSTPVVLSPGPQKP
Outline: as §1

GABPA = target: T3, GABPA (Homo sapiens, UniProt Q06546 1-454)
T3 sequence: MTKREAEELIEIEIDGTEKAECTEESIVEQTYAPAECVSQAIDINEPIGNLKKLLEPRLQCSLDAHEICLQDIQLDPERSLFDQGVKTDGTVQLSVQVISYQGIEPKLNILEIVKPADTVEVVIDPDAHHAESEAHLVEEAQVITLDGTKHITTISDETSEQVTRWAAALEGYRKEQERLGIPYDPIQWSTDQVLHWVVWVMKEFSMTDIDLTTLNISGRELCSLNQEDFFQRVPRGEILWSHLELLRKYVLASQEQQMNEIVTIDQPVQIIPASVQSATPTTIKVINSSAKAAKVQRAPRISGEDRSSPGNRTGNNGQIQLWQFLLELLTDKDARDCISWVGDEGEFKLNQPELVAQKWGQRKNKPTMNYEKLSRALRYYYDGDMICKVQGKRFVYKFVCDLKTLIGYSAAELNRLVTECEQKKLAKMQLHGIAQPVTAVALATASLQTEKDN
Outline: as §1

ERG = target: T4, ERG (Homo sapiens, UniProt P11308 1-479)
T4 sequence: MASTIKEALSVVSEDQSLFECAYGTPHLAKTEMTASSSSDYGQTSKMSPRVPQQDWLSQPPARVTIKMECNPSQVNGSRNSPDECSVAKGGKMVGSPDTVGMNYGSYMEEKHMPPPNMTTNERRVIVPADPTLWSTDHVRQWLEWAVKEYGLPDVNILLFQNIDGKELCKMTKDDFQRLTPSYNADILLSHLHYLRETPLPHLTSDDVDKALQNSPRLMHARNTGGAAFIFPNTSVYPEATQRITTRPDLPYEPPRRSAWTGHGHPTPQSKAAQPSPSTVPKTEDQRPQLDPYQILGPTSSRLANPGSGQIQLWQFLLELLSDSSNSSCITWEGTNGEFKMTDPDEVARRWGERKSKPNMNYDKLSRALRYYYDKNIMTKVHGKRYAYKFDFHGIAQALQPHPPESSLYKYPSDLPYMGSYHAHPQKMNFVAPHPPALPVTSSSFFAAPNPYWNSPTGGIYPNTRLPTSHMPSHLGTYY
Outline: as §1

ELF1 = ELF1 (Homo sapiens, UniProt P32519 1-619)
Outline: as §1

EHF = target: T5, EHF (Homo sapiens, UniProt Q9NZC4 1-300)
T5 sequence: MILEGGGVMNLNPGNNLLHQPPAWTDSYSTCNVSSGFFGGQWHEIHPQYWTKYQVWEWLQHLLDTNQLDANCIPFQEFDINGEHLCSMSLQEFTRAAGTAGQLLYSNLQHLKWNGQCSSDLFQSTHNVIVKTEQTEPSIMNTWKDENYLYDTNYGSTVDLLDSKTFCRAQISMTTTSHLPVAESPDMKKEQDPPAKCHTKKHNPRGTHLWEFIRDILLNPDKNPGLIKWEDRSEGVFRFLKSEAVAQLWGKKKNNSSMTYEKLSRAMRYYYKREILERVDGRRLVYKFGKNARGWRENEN
Outline: as §1

SPI1 = SPI1 (Homo sapiens, UniProt P17947 1-270)
Outline: as §1

SPIB = SPIB (Homo sapiens, UniProt Q01892 1-262)
Outline: as §1

ELK3 = target: T6, ELK3 (Homo sapiens, UniProt P41970 1-407)
T6 sequence: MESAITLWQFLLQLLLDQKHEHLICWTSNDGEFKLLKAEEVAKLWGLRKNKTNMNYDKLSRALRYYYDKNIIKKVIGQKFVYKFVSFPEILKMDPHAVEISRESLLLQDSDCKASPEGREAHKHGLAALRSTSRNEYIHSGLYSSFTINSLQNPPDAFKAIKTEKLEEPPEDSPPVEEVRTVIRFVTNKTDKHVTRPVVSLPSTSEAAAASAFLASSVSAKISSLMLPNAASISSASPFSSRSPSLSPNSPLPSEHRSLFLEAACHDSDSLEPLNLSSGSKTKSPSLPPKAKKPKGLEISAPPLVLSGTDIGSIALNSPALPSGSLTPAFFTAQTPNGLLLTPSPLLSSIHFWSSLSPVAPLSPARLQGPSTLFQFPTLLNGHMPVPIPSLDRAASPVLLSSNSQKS
Outline: as §1

FEV = target: T7, FEV (Homo sapiens, UniProt Q99581 1-238)
T7 sequence: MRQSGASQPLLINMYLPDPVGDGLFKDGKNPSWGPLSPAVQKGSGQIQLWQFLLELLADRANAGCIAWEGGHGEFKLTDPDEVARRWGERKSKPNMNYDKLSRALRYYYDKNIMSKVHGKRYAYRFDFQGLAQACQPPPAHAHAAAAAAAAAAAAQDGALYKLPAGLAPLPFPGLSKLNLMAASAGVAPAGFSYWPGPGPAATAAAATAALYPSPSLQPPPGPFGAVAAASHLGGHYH
Outline: as §1

ETV5 = ETV5 (Homo sapiens, UniProt P41161 1-510)
Outline: as §1

SPIC = target: T8, SPIC (Homo sapiens, UniProt Q8N5J4 1-248)
T8 sequence: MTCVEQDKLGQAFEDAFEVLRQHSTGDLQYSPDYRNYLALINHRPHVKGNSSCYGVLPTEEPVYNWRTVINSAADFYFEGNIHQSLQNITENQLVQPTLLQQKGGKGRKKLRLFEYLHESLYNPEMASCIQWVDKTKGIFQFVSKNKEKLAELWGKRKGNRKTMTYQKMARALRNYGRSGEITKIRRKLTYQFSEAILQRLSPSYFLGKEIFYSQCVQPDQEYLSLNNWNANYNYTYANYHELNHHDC
Outline: as §1

ELF4 = ELF4 (Homo sapiens, UniProt Q99607 1-663)
Outline: as §1

ELK4 = target: T9, ELK4 (Homo sapiens, UniProt P28324-2 1-405)
T9 sequence: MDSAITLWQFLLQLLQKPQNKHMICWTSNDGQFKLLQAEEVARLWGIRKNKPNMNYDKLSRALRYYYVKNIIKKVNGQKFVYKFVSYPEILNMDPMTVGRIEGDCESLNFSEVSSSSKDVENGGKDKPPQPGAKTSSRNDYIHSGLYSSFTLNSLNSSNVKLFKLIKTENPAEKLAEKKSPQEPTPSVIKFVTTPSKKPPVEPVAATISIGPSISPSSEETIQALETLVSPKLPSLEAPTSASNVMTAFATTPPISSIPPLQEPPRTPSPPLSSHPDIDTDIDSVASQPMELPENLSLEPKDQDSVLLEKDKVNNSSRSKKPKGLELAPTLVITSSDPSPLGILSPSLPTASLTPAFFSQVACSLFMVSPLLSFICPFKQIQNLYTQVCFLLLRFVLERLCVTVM
Outline: as §1

ETV2 = target: T10, ETV2 (Homo sapiens, UniProt O00321 1-342)
T10 sequence: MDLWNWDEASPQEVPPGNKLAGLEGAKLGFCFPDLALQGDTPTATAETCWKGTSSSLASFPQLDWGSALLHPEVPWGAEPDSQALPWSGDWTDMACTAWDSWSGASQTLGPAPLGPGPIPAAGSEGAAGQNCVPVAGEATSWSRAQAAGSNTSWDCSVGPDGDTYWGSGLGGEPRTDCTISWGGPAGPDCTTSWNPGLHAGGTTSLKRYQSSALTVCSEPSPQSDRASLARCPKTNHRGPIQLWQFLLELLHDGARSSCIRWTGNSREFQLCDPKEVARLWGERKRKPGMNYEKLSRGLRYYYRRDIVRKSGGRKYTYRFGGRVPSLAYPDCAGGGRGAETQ
Outline: as §1

ELF3 = target: T11, ELF3 (Homo sapiens, UniProt P78545 1-371)
T11 sequence: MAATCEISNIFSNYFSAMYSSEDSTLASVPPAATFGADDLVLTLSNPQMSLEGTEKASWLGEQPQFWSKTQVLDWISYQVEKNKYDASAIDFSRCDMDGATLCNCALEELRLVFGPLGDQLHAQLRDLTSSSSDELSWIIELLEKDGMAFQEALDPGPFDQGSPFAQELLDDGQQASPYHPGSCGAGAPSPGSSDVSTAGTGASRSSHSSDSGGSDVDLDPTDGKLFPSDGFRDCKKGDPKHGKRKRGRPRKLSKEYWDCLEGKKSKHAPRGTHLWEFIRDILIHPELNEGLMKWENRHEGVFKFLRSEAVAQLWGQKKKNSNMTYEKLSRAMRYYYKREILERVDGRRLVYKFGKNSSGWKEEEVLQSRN
Outline: as §1

CRX = CRX (Homo sapiens, UniProt O43186 1-299)
Outline: as §1

ETV1 = ETV1 (Homo sapiens, UniProt P50549 1-477)
Outline: as §1

Sequence of ETV5 (P41161 whole entry): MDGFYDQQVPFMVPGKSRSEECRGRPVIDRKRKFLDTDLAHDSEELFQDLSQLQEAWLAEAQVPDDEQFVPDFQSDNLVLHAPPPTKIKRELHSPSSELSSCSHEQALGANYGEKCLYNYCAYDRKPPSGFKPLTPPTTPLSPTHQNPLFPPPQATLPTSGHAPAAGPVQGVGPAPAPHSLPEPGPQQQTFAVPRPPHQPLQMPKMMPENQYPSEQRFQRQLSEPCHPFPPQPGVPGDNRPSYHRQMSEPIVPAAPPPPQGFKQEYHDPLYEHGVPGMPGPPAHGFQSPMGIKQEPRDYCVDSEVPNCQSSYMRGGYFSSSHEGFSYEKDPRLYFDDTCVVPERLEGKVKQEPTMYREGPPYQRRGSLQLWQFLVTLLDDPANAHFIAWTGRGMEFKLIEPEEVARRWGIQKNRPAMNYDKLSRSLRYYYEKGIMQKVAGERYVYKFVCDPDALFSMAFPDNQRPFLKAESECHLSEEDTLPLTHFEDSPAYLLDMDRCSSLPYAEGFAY
Sequence of ELF4 (Q99607 whole entry): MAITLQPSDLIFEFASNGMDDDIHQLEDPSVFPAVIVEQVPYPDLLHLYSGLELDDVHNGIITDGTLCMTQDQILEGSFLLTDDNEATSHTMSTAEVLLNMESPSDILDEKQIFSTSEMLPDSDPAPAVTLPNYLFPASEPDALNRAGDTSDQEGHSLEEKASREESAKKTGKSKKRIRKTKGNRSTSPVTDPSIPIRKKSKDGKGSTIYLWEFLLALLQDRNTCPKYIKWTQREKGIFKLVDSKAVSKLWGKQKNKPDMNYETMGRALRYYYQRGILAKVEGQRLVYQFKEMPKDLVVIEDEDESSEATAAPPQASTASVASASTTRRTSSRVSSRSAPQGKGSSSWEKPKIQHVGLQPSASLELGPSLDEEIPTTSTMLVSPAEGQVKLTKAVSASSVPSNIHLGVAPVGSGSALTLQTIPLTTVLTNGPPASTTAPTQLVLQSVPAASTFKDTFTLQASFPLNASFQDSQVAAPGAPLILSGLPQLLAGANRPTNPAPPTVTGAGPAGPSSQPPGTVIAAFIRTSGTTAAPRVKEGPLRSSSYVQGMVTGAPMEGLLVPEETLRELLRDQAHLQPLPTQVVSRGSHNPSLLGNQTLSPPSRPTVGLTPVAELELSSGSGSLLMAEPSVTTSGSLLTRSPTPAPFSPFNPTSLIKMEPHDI
Sequence of ELF1 (P32519 whole entry): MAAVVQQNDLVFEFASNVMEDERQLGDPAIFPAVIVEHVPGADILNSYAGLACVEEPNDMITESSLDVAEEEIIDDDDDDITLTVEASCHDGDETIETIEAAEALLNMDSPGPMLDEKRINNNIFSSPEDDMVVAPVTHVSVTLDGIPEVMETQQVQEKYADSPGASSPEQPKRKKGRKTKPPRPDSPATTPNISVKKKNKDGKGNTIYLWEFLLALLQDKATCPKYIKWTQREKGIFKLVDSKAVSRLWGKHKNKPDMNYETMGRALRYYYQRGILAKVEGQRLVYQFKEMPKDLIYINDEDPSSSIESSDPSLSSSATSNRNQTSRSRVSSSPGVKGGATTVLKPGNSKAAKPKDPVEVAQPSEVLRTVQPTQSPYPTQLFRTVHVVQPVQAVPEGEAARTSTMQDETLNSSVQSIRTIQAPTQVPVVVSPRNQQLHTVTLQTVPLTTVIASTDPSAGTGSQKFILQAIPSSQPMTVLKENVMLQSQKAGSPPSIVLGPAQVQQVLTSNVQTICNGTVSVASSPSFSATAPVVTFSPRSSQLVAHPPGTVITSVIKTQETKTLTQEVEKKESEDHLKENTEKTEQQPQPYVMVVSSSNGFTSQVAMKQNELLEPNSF
Sequence of CRX (O43186 whole entry): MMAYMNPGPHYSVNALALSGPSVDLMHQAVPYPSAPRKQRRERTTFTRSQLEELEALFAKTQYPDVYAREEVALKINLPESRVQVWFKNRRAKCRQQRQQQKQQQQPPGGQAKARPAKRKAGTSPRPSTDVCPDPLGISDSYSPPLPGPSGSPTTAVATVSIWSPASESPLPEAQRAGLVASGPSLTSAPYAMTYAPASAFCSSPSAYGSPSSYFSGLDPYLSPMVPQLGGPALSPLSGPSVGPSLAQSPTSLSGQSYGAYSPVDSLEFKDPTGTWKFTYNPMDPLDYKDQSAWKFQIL
Sequence of SPIB (Q01892 whole entry): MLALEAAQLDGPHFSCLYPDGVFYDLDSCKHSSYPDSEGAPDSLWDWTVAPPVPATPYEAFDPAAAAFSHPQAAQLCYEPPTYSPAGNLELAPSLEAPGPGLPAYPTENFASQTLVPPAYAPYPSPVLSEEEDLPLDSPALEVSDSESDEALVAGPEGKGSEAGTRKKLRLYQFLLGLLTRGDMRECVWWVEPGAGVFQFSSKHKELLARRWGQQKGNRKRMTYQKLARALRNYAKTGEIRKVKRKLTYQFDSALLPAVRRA
Sequence of ETV1 (P50549 whole entry): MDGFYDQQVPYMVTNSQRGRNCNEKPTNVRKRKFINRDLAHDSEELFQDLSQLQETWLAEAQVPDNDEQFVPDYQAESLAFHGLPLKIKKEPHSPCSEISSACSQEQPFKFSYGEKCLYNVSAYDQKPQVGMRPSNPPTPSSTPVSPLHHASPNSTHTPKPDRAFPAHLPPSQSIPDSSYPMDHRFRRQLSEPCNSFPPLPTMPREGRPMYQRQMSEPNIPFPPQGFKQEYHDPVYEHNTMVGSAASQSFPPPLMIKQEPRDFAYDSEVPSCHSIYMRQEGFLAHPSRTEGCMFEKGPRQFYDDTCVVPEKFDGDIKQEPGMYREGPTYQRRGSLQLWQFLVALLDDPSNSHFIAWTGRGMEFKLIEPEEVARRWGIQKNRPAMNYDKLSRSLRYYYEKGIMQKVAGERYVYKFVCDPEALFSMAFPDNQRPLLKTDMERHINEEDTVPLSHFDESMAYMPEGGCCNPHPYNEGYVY

Sequence | binding signal (FLI1) | binding signal (ELK1) | binding signal (GABPA) | binding signal (ERG) | binding signal (ELF1) | binding signal (EHF) | binding signal (SPI1) | binding signal (SPIB) | binding signal (ELK3) | binding signal (FEV) | binding signal (ETV5) | binding signal (SPIC) | binding signal (ELF4) | binding signal (ELK4) | binding signal (ETV2) | binding signal (ELF3) | binding signal (CRX) | binding signal (ETV1)
CCATCA | 1.26 fold enrichment (6-mer frequency, TF over GST control) | 1.21 fold enrichment (6-mer frequency, TF over GST control) | 1.22 fold enrichment (6-mer frequency, TF over GST control) | 1.15 fold enrichment (6-mer frequency, TF over GST control) | 1.29 fold enrichment (6-mer frequency, TF over GST control) | 1.18 fold enrichment (6-mer frequency, TF over GST control) | 1.19 fold enrichment (6-mer frequency, TF over GST control) | 1.17 fold enrichment (6-mer frequency, TF over GST control) | 1.2 fold enrichment (6-mer frequency, TF over GST control) | 1.13 fold enrichment (6-mer frequency, TF over GST control) | 1.23 fold enrichment (6-mer frequency, TF over GST control) | 1.09 fold enrichment (6-mer frequency, TF over GST control) | 1.2 fold enrichment (6-mer frequency, TF over GST control) | 1.24 fold enrichment (6-mer frequency, TF over GST control) | 1.11 fold enrichment (6-mer frequency, TF over GST control) | 1.28 fold enrichment (6-mer frequency, TF over GST control) | 1.04 fold enrichment (6-mer frequency, TF over GST control) | 1.13 fold enrichment (6-mer frequency, TF over GST control)
TCATGG | 1.11 fold enrichment (6-mer frequency, TF over GST control) | 1.05 fold enrichment (6-mer frequency, TF over GST control) | 1.11 fold enrichment (6-mer frequency, TF over GST control) | 1.15 fold enrichment (6-mer frequency, TF over GST control) | 1.18 fold enrichment (6-mer frequency, TF over GST control) | 1.12 fold enrichment (6-mer frequency, TF over GST control) | 1.08 fold enrichment (6-mer frequency, TF over GST control) | 1.11 fold enrichment (6-mer frequency, TF over GST control) | 1.16 fold enrichment (6-mer frequency, TF over GST control) | 1.05 fold enrichment (6-mer frequency, TF over GST control) | 1.09 fold enrichment (6-mer frequency, TF over GST control) | 1.16 fold enrichment (6-mer frequency, TF over GST control) | 1.07 fold enrichment (6-mer frequency, TF over GST control) | 1.05 fold enrichment (6-mer frequency, TF over GST control) | 1.04 fold enrichment (6-mer frequency, TF over GST control) | 1.16 fold enrichment (6-mer frequency, TF over GST control) | 1.07 fold enrichment (6-mer frequency, TF over GST control) | –
